According to PubChem BioAssay AID489028 (Sanford-Burnham Center for Chemical Genomics, 2010):
Hit rate of the full screen: of about 10,000 compounds, about 5,600 (56%) were called active. No stated cut-off is given here; in the data, active means inhibition above about 40%; inactive means the rest. The set was probably picked from earlier hits. Not all results are given here.

target: Protein Mdm4 (Homo sapiens) + E3 ubiquitin-protein ligase Mdm2 (Homo sapiens) (UniProt O15151+Q00987); assay: inhibition of human Mdm2/MdmX pairing – luminescence, single concentration, confirmation (AID 489028); conditions: Mdm2-MdmX binding, luminescent assay; at 8 µM; stronger effect = higher value
Sequence (O15151 whole entry, looked up): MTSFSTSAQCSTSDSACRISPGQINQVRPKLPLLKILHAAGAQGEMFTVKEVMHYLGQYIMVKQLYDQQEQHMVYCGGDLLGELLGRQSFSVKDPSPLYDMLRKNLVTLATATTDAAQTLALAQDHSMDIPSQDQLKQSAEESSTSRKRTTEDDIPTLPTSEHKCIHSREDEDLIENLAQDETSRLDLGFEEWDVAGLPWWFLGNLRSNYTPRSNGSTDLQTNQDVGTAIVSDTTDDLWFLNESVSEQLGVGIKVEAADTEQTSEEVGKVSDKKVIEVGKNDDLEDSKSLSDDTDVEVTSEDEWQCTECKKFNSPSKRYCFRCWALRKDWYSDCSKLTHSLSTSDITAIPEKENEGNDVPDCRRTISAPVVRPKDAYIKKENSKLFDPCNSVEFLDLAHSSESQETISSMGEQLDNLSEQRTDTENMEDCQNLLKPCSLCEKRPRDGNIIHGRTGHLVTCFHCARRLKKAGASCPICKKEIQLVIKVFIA
Sequence (Q00987 whole entry, looked up): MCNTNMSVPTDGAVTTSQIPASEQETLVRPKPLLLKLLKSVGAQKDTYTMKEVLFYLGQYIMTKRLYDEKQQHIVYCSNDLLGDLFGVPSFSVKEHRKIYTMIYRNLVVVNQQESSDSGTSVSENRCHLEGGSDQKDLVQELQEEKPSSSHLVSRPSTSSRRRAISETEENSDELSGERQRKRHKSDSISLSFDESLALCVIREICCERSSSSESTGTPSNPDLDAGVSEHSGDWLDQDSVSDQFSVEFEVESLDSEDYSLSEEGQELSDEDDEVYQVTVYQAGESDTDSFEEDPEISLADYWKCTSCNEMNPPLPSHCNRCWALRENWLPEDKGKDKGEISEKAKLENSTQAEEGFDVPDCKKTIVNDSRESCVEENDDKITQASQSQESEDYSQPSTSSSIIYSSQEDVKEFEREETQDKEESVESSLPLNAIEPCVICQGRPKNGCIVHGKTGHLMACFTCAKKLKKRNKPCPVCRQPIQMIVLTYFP

inhibition, inactive:
COc1ccccc1N1CCN(c2ncnc3sc(C)c(-c4ccccc4)c23)CC1 25.6%
Cc1cccc([C@@H]2[C@@H]3C(=O)N(Cc4ccccc4)C(=O)[C@@H]3[C@]3(C)C(=O)N(c4ccc(Br)cc4)C(=O)N23)c1 24.9%
Cc1cc(C)cc(NC(=O)Cn2cnc3c(nnn3Cc3ccc(F)cc3)c2=O)c1 27.3%
Cc1ccc(Oc2nc(-c3ccccn3)nc3ccccc23)cc1 3.9%
CCCCn1c(-c2cccc(C)c2)nc2cc3[nH]c(=O)c(C(C)C)nc3cc21 38%
Cc1ccc(-c2nnc(-c3ccc(NC(=O)c4cccs4)cc3)o2)cc1 20.9%
Cc1cccc(NC(=S)NCc2ccc3[nH]c4c(c3c2)CCCC4)c1 10.7%
CCN(CCCNC(=O)CSc1cc(=O)n(C)c2cc(Cl)ccc12)Cc1ccccc1 19.6%
CCCC(=O)Nc1ccc(C(=O)N/N=C/c2ccc[nH]2)cc1 6.9%
CC(C)c1cc(C(=O)N/N=C/C(Br)=C/c2ccccc2)n[nH]1 35.2%
CCN(CC)CCC(c1ccc2c(c1)OCO2)c1c(OC)cc(OC)c2c(-c3ccccc3)cc(=O)oc12 (stereo not drawn) 29.8%
CCC(c1nnnn1C1CCCC1)N(Cc1cccs1)Cc1cc2cccc(C)c2[nH]c1=O (stereo not drawn) 13.8%
Cc1c(NC(=O)CSc2cccc3cccnc23)c(=O)n(-c2ccccc2)n1C 10.3%
COc1ccc(CC(=O)Nc2ccc(-c3nnc(-c4ccc(C)cc4)o3)cc2)cc1 15.7%
CCN(CC)CCC(c1cc(OC)c(OC)c(OC)c1)c1c(OC)cc(OC)c2c(-c3ccccc3)cc(=O)oc12 (stereo not drawn) 27.6%
CCOC(=O)/C=c1\s/c(=C\c2ccc(C#N)cc2)c(=O)n1CC(=O)Nc1cccc(C)c1C 8.85%
CCCCCCc1cc2cc(-c3nnc(-c4ccccc4)o3)c(=O)oc2cc1O 0.95%
O=C(Nc1nnc(-c2ccccc2)o1)c1cc(-c2cccs2)nc2ccccc12 29.7%
Oc1ccc(N=Nc2nccs2)c(O)c1 35%
O=C(NC(=S)Nc1ccc2oc(=O)ccc2c1)c1ccc(-c2cccc(Cl)c2Cl)o1 34.5%
CCCc1ccc(OCC(=O)NNC(=S)NC(=O)c2ccco2)cc1 23.9%
O=C1c2ccccc2C2=Nc3ccccc3SC(c3ccccc3F)C12 (stereo not drawn) 23.8%
O=C(C[C@H]1C/C=C\C[C@@H](NC(=O)OCC2c3ccccc3-c3ccccc32)C(=O)O[C@@H](c2ccccc2)CNC1=O)N[C@H](CO)Cc1ccccc1 28.4%
Nc1ccc(C(=O)Nc2ccccc2N)cc1 6.25%
CCOc1ccc(C(C)=O)cc1COC(=O)c1cnc(Cl)c(Cl)c1 19%
N#CCC(=O)N/N=C/c1cn(Cc2ccc3ccccc3c2)c2ccccc12 23.6%
COc1ccccc1/C=N\Nc1cc(C)nc(-n2nc(C)cc2C)n1 31.1%
COc1cc2[nH]c(=S)n(Cc3ccc(F)cc3)c(=O)c2cc1OC 15.8%
CCc1nc2sc3c(Cl)ncnc3c2c2c1CCCC2 14.9%
CCCCCCC(=O)N(O)C1CC(=O)N(c2ccccc2)C1=O (stereo not drawn) 27.3%
C=CCN(CC=C)S(=O)(=O)c1ccc(C(=O)Nc2sc3c(c2C(N)=O)CCCCC3)cc1 10.8%

inhibition, active:
CC(=O)N1CCc2c(sc(NC(=O)CCS(=O)(=O)c3ccccc3)c2C#N)C1 45.3%
CC(C)(C)Nc1nc(-c2ccccn2)nc2ccccc12 85.5%
Cc1cc2cc3c(cc2nc1SCC(=O)Nc1c(C)cccc1C)CCC3 43.1%
CN(NC(=O)c1ccccc1)c1nc2ccccc2nc1C(F)(F)F 51.9%
Fc1ccccc1/C=C1\CCCC2=C1Nc1ncnn1C2c1ccccc1F (stereo not drawn) 83%
COc1ccc(/C=C2\SC(=S)N(CCC(=O)Nc3ccccn3)C2=O)cc1OC 54.1%
COc1ccc2sc(-c3ccc(S(C)(=O)=O)cc3)c(C#Cc3cncn3C)c2c1 60.5%
CCOc1cc(C(=O)N2CCc3cc(OC)c(OC)cc3C2)ccc1OC(F)F 56.4%
Cc1cccc(N(C)C(=O)c2cc3c(=O)[nH]c4ccc(C)cc4c3s2)c1 73.5%
CCN(CC)c1ccc(/C=N/Nc2nc(C)cc(C)n2)c(O)c1 53%
Cc1cccc(-n2c(C)cc(/C=N\NC(=O)c3cccs3)c2C)c1 40.1%
C=C(C)C(=O)O[C@H]1C/C(C)=C\C(=O)/C=C(\C)[C@H](O)[C@@H]2OC(=O)C(=C)[C@@H]21 56.6%
COCCCNc1nc2c(-c3cccc(C)c3)nnn2c2ccc(Cl)cc12 67%
C=CCn1c(C)cc(C2=NNC(=NCC)SC2)c1C 98.1%
c1ccc2c(c1)C(=NC1CCCCC1)NC2=NC1CCCCC1 53.5%
Cc1cccc(NS(=O)(=O)c2ccc(-c3cnc(C4CC4)o3)cc2)c1 47%
COc1cccc(-c2sc3ccc(OC)cc3c2-c2ccc(OCCN3CCCCC3)cc2)c1 49.5%
COc1ccc(-c2nn(C)c(=O)c3ccccc23)cc1NC(=O)COc1ccccc1 41.5%
Cc1ccc2nc(-c3ccncc3)cc(C(=O)Nc3ccc4c(c3)OCCO4)c2c1 57%
CC[C@]1(C(=O)OC)[C@H]2C(=O)N(Cc3ccccc3)C(=O)[C@H]2[C@H]2CN=C(SCc3ccc(Cl)cc3)N21 99.7%
Cc1[nH]c(C)c(S(=O)(=O)N2CCN(c3cccc(C(F)(F)F)c3)CC2)c1C(=O)N1CCCCC1 52.8%
NC(=O)c1sc2nc3c(c(-c4ccccc4)c2c1N)CCC3 68.7%
COc1ccccc1N(CC(=O)N/N=C(\C)c1ccccc1O)S(=O)(=O)c1ccc(C)cc1 60.6%
CC[C@]1(O)CC2CN(CCc3c([nH]c4ccccc34)[C@@](C(=O)OC)(c3cc4c(cc3OC)N(C=O)[C@H]3[C@@](O)(C(=O)OC)[C@H](OC(C)=O)[C@]5(CC)C=CCN6CC[C@]43[C@@H]65)C2)C1 (stereo partly drawn) 58.4%
COC(=O)c1c(NC(=O)COc2ccc(Cl)cc2Cl)sc2c1CC(C)(C)NC2(C)C 73.6%
Cc1cc(=O)oc2cc(OCC3CC(c4ccccc4Cl)=NO3)ccc12 (stereo not drawn) 47.2%
O=[N+]([O-])c1ccccc1S(=O)(=O)Nc1cccc2cccnc12 64.5%
COc1ccc(-c2nc(-c3ccccc3)no2)c(OC)c1 50.4%
CCCCCCCCCCOC(=O)Cn1c(COc2cccc(OC)c2)[n+](C)c2ccccc21 53%
CCN(CC)c1ccc(/C=N/NC(=O)c2cnccn2)c(O)c1 79%
CCCCNC(=O)C(C)N(CCN(C)C)C(=O)CCCCCN1C(=O)NC(c2ccc(Cl)cc2)C(C(=O)OCc2ccccc2)=C1C (stereo not drawn) 49.5%
O=C1N/C(=C/c2cccn2-c2ccccc2)C(=O)N1c1cccc(Cl)c1 59.4%
COc1cccc(CNCCc2c[nH]c3ccccc23)c1OCc1ccccc1F 45.4%
Cc1ccc(CS(=O)(=O)c2ncc(Cl)c(C(=O)Nc3nnc(C)s3)n2)cc1 96.5%
COc1cc(/C=N/NC(=O)Nc2ccccc2)ccc1OCCOc1ccccc1C 72.8%
O=C1/C(=C/c2ccc(F)cc2)SC(=S)N1CCCC(=O)N1CCCCC1CCO (stereo not drawn) 49.8%
Nc1nonc1-c1nc2ccccc2n1Cc1ccc(F)cc1 63.5%
Cc1ccc2nc(-c3ccc(Br)cc3)cn2c1 53.3%
COc1c(C)c2c(c(O)c1C/C=C(\C)CCC(=O)O)C(=O)OC2 80.7%
CCN(CC)S(=O)(=O)c1ccc(NC(=O)c2cccnc2Cl)c(NC(=O)c2cccnc2Cl)c1 95.8%
C=CCn1c(C)cc(C(=O)CN2C(=O)c3ccccc3C2=O)c1C 68%
O=C(CCNC(=O)c1ccc(Cl)cc1)NC1CCCc2ccccc21 (stereo not drawn) 57.9%
CNC[C@H](CC1CCCCC1)NC[C@H](NCCC1CCCC1)[C@H](C)O 77%
COc1cc(NC(=O)c2cncc(-c3ccc(C#N)cc3)c2)cc(C(=O)Nc2cccc(C(F)(F)F)c2)c1 55.5%
O=[N+]([O-])/C=C/c1ccc2c(ccn2Cc2ccccc2)c1 52.9%
CCc1ccc(CNC(=O)C2CCN(c3nnc(C)c4c(C)n(-c5ccc(C)cc5)nc34)CC2)cc1 56.7%
CC(=O)Oc1c(C(=O)c2nnc(C)o2)c(=O)n(Cc2ccccc2)c2ccccc12 55%
Cc1ccc2occ(/C=N/NC(=O)c3ccccc3C)c(=O)c2c1 65.8%
O=C(CCCN1C(=O)/C(=C\c2ccccc2)SC1=S)Nc1ccccc1O 69.7%
CCOC(=O)CC1C(=O)NCCN1c1nc2c(C)cccn2c(=O)c1/C=C1\SC(=S)N(C(C)CC)C1=O (stereo not drawn) 61.7%
Cc1ccnc(NC(=O)C2CCN(S(=O)(=O)c3c(C)c(C)cc(C)c3C)CC2)c1 69.8%
Cc1ccccc1C(=O)N1CCN(c2ccc(NC(=O)c3cccs3)cc2)CC1 48.6%
O=C(Cn1nnc(-c2ccccc2)n1)N/N=C/c1ccc(-c2ccc(Cl)cc2)o1 55.2%
COc1cccc2cc(C(N)=O)/c(=N\NC(=O)c3ccccc3)oc12 44%
COc1ccc(CS(=O)/C(Cl)=C(/Cl)C(=O)Nc2ccc(OC)nc2)cc1 (stereo not drawn) 100%
COc1cccc(/C=N/NC(=O)c2[nH]nc3c2CCc2ccccc2-3)c1O 83.7%
O=C(CCCN1C(=O)/C(=C/c2ccccc2)SC1=S)Nc1ccc(O)cc1 93.9%
